Experimental data published in PubChem BioAssay (NCATS).
Results filed as inconclusive are left out. Active and inactive are the calls of the source. Calls follow the shape of the dose curve; as a rule, active = well fitted inhibition curve with a large enough effect; inconclusive = small, poorly fitted or top-dose-only effect, or effect the other way; inactive = flat fitted curve, though single readings scatter.

target: ATP-dependent 6-phosphofructokinase (Trypanosoma brucei brucei) (UniProt O15648); assay: qHTS Assay to Find Inhibitors of T. brucei phosphofructokinase: hit validation (AID 492961);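 also: luminescence reports ADP formed as PFK phosphorylates fructose-6-phosphate with ATP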; details: T. brucei PFK, ADP-Glo luminescence; series mostly up to 24.3 µM; activity change, negative = inhibition: at the top concentration
Excerpt: NIH Molecular Libraries Probe Production Network [MLPCN] NIH Chemical Genomics Center [NCGC] Grant: 1 R03 MH092153-01 PI Name: Malcolm Walkinshaw, University of Edinburgh NCGC Assay Overview: Various species of the protozoan family Trypanosomatidae are responsible for a range of serious human diseases in tropical and subtropical areas of the world. […] Many of the disorders caused by trypanosomatids are fatal if left untreated, but most currently used drugs are inefficient and toxic. […] Oxidative metabolism involving the mitochondrial tricarboxylic acid cycle and oxidative phosphorylation are repressed in these parasites, and recent RNA interference (RNAi) experiments have shown that even partial depletion of certain individual glycolytic enzymes can lead to the death of cultured parasites. One such glycolytic enzyme, phosphofructokinase (PFK), catalyzes the formation of fructose-1,6-bisphosphate (F1,6BP) and ADP from fructose-6-phosphate (F6P) and ATP, and in many metabolic circumstances makes an important contribution to the control of flux through the glycolytic pathway. As a specific glycolytic target, PFK is particularly attractive as it catalyzes the first irreversible step in glycolysis, and structural and kinetic studies have shown very substantial and essential differences from corresponding host enzymes, allowing for the discovery of parasite-selective inhibitors. The goal of this screen is to find small-molecule inhibitors of T. brucei PFK using a biochemical assay that measures PFK activity as a function of ADP production. A luminescence-based assay for T. brucei PFK activity has been developed which uses luciferase to detect production of ADP. Traditional luciferase-based nucleotide detection reagents rely on ATP production as a direct substrate for the luciferase reaction; however, PFK catalyzes the transfer of a phosphate from ATP to F6P, resulting in the net depletion of ATP. To directly measure the ADP product of the PFK reaction, we used the ADP-Glo detection kit (Promega), which utilizes two separate reactions to 1) deplete all remaining uncatalyzed ATP and 2) convert all remaining ADP to ATP, which is then detected through a traditional luciferase-coupled reaction. Compounds were screened as a concentration-titration series that ranged from 57 uM to 0.7 nM.
NCGC Assay Protocol Summary: Substrate buffer was dispensed into white, solid 1536-well plates at 3uL/well in 0.1M triethanolamine (TEA) buffer, pH 8.0, containing final concentrations of 5 mM MgCl2, 0.01% Tween20, 0.5 mM fructose-6-phosphate (F6P) and 0.1mM ATP. Then, 23 nL of compounds or DMSO were delivered to each well using a pin tool. One uL T. brucei PFK (0.1M TEA, 0.01% Tween20, 0.1% bovine serum albumin (BSA) and 1.25nM PFK, final concentrations) was then dispensed, and plates were incubated at room temperature for 45 min. The luminescent detection reagent, ADP-Glo (Promega), was then added in two steps: the first reagent, ADP-Glo (which converts remaining uncatalyzed ATP), was added at 2.5uL/well and incubated for ten minutes at room temperature, and the second component, Kinase Detection reagent (which converts ADP to ATP as a substrate for luciferase-based luminescence), was added immediately after at 5uL/well, followed by one final ten minute room temperature incubation. The plates were measured on a ViewLux plate reader for luminescent signal using a clear filter with a one second exposure. The %Activity was determined from the corrected luminescence values. As no specific T. brucei PFK inhibitors have been identified in the literature, 1x (1.25nM) and 0x PFK enzyme controls (untreated) were included to normalize %Activity of identified inhibitors; 0x enzyme values corresponded to 100%Activity (full inhibition), while 1x PFK enzyme values were used to normalize 0%Activity (no inhibition). Concentration-response curves were fitted to the signals arising from the resulting luminescence. […]

Chain of ATP-dependent 6-phosphofructokinase (Trypanosoma brucei brucei) (O15648 whole entry, looked up): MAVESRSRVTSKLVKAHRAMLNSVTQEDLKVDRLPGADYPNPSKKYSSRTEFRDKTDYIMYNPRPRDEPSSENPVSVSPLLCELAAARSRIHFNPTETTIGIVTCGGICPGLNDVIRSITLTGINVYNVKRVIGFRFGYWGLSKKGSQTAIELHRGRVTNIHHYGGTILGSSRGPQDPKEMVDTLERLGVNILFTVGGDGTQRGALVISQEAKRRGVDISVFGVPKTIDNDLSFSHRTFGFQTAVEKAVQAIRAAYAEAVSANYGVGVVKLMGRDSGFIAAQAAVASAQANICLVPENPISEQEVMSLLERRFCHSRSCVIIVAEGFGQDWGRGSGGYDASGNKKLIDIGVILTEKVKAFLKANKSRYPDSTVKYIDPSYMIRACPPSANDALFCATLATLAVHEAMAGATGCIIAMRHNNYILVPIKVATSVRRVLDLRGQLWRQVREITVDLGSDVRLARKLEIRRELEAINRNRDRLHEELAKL

Activity change, negative = inhibition, inactive:
CC1(C)OC2CC(=O)OC[C@@]23C1CC(=O)[C@]1(C)C3CC[C@@]2(C)C(c3ccoc3)OC(=O)C3O[C@@]321 (stereo not given in full) 6.75% [at 51.4 µM]
CCC(=O)[C@@]1(C)[C@H](C)C[C@@H]2[C@@H]3CCC4=CC(=O)C=C[C@@]4(C)[C@H]3[C@H](O)C[C@]21C 4.4%
COC(=O)[C@@H]1[C@@H]2C[C@H]3c4[nH]c5cc(OC)ccc5c4CCN3C[C@@H]2C[C@H](OC(=O)/C=C\c2cc(OC)c(OC)c(OC)c2)[C@H]1OC 2.54%
C[N+]12CCC(CC1)[C@@H](OC(=O)C(O)(c1ccccc1)c1ccccc1)C2 -5.32%
CCC(=O)O[C@@H]1[C@H](C)O[C@H](O[C@H]2[C@@H](N(C)C)[C@H](O)[C@@H](O[C@@H]3[C@@H](CC=O)C[C@@H](C)[C@@H](O)/C=C\C=C/C[C@@H](C)OC(=O)C[C@@H](OC(=O)CC)[C@H]3OC)O[C@H]2C)C[C@]1(C)O 3.02%
C[C@]12CCC(=O)C=C1CCC1C2C(=O)C[C@]2(C)C1CC[C@]2(O)C(=O)CO (stereo not given in full) -1.77% [at 51.4 µM]
CCCCCCCCCc1ccc(OCCOCCOCCOCCOCCOCCOCCOCCOCCO)cc1 0.426% [at 51.4 µM]
CCN1CCC[C@@H](OC(=O)C(c2ccccc2)c2ccccc2)C1 11.5%
O=C(OC[C@@H](O)CO)c1ccccc1Nc1ccnc2cc(Cl)ccc12 -0.211%
C/C1=C2N=C(/C=C3N=C(/C(C)=C4\[N-]C(C)(C5N=C1C(C)(CCC(=O)NCC(C)OP(=O)([O-])O[C@H]1C(O)C(n6cnc7cc(C)c(C)cc76)O[C@@H]1CO)C5CC(N)=O)C(C)(CC(N)=O)C4CCC(N)=O)C(C)(CC(N)=O)C\3CCC(N)=O)C(C)(C)C/2CCC(N)=O.[CH2-]C1OC(n2cnc3c(N)ncnc32)C(O)C1O.[Co] (stereo not given in full) 8.15% [at 51.4 µM]
Nc1nc2ncc(CNc3ccc(C(=O)NC(CCC(=O)O)C(=O)O)cc3)nc2c(=O)[nH]1 (stereo not given) 15.9% [at 51.4 µM]
Clc1ccc([C@H](Cn2ccnc2)OCc2csc3c(Cl)cccc23)c(Cl)c1 14%
COC1C=CO[C@@]2(C)Oc3c(C)c(O)c4c(O)c(c5c(nc6cc(C)ccn65)c4c3C2=O)NC(=O)/C(C)=C\C=CC(C)C(O)[C@@H](C)C(O)C(C)[C@@H](OC(C)=O)C1C (stereo not given in full) 0.73% [at 51.4 µM]
O[C@@](CCN1CCCC1)(c1ccccc1)C1CCCCC1 10.9%
CCc1c(C)[nH]c2c1C(=O)[C@H](CN1CCOCC1)CC2 3.58%
CCN(CCCCOC(=O)c1ccc(OC)c(OC)c1)[C@@H](C)Cc1ccc(OC)cc1 -5.4%
Clc1ccc(CC[C@H](Cn2ccnc2)Sc2c(Cl)cccc2Cl)cc1 1.59%
NC[C@@H]1O[C@H](O[C@@H]2[C@H](O[C@@H]3O[C@H](CO)[C@@H](O)[C@@H]3O)[C@@H](O)[C@@H](N)C[C@H]2N)[C@@H](N)[C@H](O)[C@@H]1O 13.2%
OCCN1CCN(CCC=C2c3ccccc3Sc3ccc(Cl)cc32)CC1 10.8%
C=CCOc1ccccc1OC[C@H](O)CNC(C)C -14.3%
CN1CCC[C@@H](CC2c3ccccc3Sc3ccccc32)C1 0.0126%
CN[C@H]1[C@@H](O)[C@@H](NC)[C@@H]2O[C@@]3(O)C(=O)C[C@@H](C)O[C@H]3O[C@H]2[C@H]1O -2.16%
CC(=O)N(C[C@@H](C)C(=O)O)c1c(I)cc(I)c(N)c1I 2.89%
O=C1O[C@H](CN2CCOCC2)CN1/N=C\c1ccc([N+](=O)[O-])o1 8.7%
C[C@@H]1O[C@H](O[C@@H]2\C=C/C=C\C=C/C=C\C[C@H](C)OC(=O)/C=C\[C@H]3O[C@@H]3C[C@H](O)C[C@]3(O)C[C@@H](O)[C@@H](C(=O)O)[C@H](C2)O3)[C@@H](O)[C@H](N)[C@@H]1O (stereo in doubt) -6.03% [at 51.4 µM]
CCOC(=O)[C@H](CCc1ccccc1)N[C@@H](C)C(=O)N1[C@H](C(=O)O)C[C@H]2CCC[C@@H]21 -0.975% [at 51.4 µM]
COc1ccc(C[C@@](C)(N)C(=O)O)cc1OC 2.77%
NC[C@@H]1O[C@H](O[C@H]2[C@H](O)[C@H](O[C@@H]3O[C@H](CO)[C@@H](O)[C@H](N)[C@@H]3O)[C@@H](N)C[C@H]2N)[C@@H](O)[C@H](O)[C@@H]1O -0.487%
CC(=O)C[C@H](c1ccc([N+](=O)[O-])cc1)c1c(O)c2ccccc2oc1=O -5.16%
CC(C)(C)NC[C@H](O)COc1cccc2c1CCC(=O)N2 -10.9%
CN(C/C=C\c1ccccc1)Cc1cccc2ccccc12 0.655% [at 51.4 µM]
C=Cc1c(C)c2cc3nc(cc4[nH]c(cc5nc(cc1[nH]2)C(C)=C5CCC(=O)O)c(CCC(=O)OC)c4C)[C@@]1(C)C3=CC=C(C(=O)OC)[C@H]1C(=O)OC (tested in a mixture with another compound) -4.29% [at 51.4 µM]
CC(C)(C)NC(=O)[C@@H]1CC[C@@H]2[C@@H]3CC[C@@H]4NC(=O)C=C[C@@]4(C)[C@H]3CC[C@]21C -2.92%
Clc1ccc([C@H](Cn2ccnc2)OCc2c(Cl)cccc2Cl)c(Cl)c1 2.25%
CC(C)=CCC[C@](C)(O)C1CC=C(C)CC1 (stereo not given in full) 11.2% [at 51.4 µM]
NC(C(=O)O)[C@@H]1CC(Cl)=NO1 (stereo not given in full) -11.5% [at 51.4 µM]
CCN(CC)CCOC(=O)[C@@H](Cc1cccc2ccccc12)C[C@@H]1CCCO1 -9.72%
CCN(CC)[C@@H](C)CN1c2ccccc2Sc2ccccc21 3.09%
CC1=C(C(=O)O)N2C(=O)[C@@H](NC(=O)[C@@H](N)c3ccc(O)cc3)[C@@H]2SC1 -10.9%
CC(=C(CCOP(=O)(O)O)SC(=O)c1ccccc1)N(C=O)Cc1cnc(C)nc1N -1.45%
